# Measured values as given in PubChem BioAssay AID2315 (National Center for Advancing Translational Sciences (NCATS), 2010).
# In all, about 290,000 compounds went through this assay and about 27,000 (9.3%) were called active. Shown is part of a subset that was picked to be rich in actives. Values without a mark were called inactive. No stated cut-off is given here; in the data, active means inhibition mostly above about 28% (no sharp cut-off); inactive means mostly below about 43%.
# Test: A qHTS for Small Molecule Inhibitors of Shiga Toxin; further: 0% is about no effect
# Settings: Vero cells, Shiga toxin protein synthesis inhibition reporter; at 38.7 µM, hits give high values
row,Compound,inhibition
1,COc1ccc(NC(=O)CCCC(=O)c2ccccc2)cc1,6.27%
2,COc1ccc(S(=O)(=O)N2CCC(C(=O)NCc3ccco3)CC2)cc1C,-3.78%
3,Cc1ccc(C(=O)NCC(=O)OCc2nnc(-c3ccccc3)o2)cc1,9.19%
4,COC(=O)c1c(NC(C)=O)sc(C(=O)Nc2ccccc2OC)c1C,-23.1%
5,Cc1cccc(OC(=O)c2sc3ncn(C)c(=O)c3c2C)c1,67.1% (active)
6,O=C(Cc1ccc(Br)cc1)NCCN1CCOCC1,-10.9%
7,CC1(C)Cc2cccc(OCC(=O)NCc3ccccc3)c2O1,21.1%
8,CCN(c1cccc(C)c1)S(=O)(=O)c1ccc(-c2coc(C)n2)cc1,-6.9%
9,CN(C)/C=C(/C(=O)c1ccc(F)cc1)S(=O)(=O)c1ccc(F)cc1,58.3%
10,CN(C(=O)c1ccno1)c1nnc(-c2cccnc2)s1,5.36%
11,CC(=O)c1cc(CN2CCC(n3nccc3NC(=O)c3ccccc3Cl)CC2)cs1,-20.5%
12,Cn1nc(-c2ccccc2)c(-c2nc(-c3ccc(Cl)cc3)no2)c1Cl,-16%
13,O=C(COC(=O)/C=C/c1cccs1)NC1CCCCC1,10.6%
14,Cc1cc(C)nc(N/N=C/c2c(C)oc3ccccc23)n1,29.2%
15,CCC(=O)Nc1ccc(C(=O)NNC(=O)c2ccc(Cl)cc2)cc1,21.7%
16,O=C(CSc1nnc(-c2ccco2)n1Cc1ccccc1)NC(=O)NCc1ccco1,10.4%
17,CC(=O)[C@@]12O[C@@H]1C[C@H]1[C@@H]3CC[C@H]4C[C@@H](O)CC[C@]4(C)[C@H]3CC[C@@]12C,33.3%
18,Cc1nc(-c2ccccc2)sc1-c1nc(-c2ccccc2)ncc1S(=O)(=O)c1ccccc1,-10.1%
19,[2H]C(CCOS(N)(=O)=O)c1ccccc1 (stereo not drawn),-5.48%
20,CC(C)c1nnc(NC(=O)COC(=O)/C=C/c2ccc([N+](=O)[O-])cc2)s1,-13.2%
21,CCCn1nnc(NC(=O)COc2ccc(CC)cc2)n1,3.59%
22,COCCN1C(=O)C(=O)/C(=C(/O)c2ccc(S(=O)(=O)N3CCOCC3)cc2)C1c1ccc(OC)c(OC)c1 (stereo not drawn),-8.01%
23,N/C(Cc1ccc([N+](=O)[O-])cc1)=N\OC(=O)COc1ccc2ccccc2c1,12.2%
24,Cc1ccc(N(CC(=O)NC2CCCCC2)C(=O)CCCC(=O)Nc2ccccn2)c(C)c1,-5.94%

row,Compound,inhibition
1,CC1CN(C(=S)Nc2ccc(S(N)(=O)=O)cc2)CC(C)O1 (stereo not drawn),-8.32%
2,COc1ccc(CNc2nccs2)cc1,-0.77%
3,OC(c1nc2ccccc2[nH]1)C(O)C(O)C(O)c1nc2ccccc2[nH]1 (stereo not drawn),19.2%
4,CC(Sc1nnc(CNC(=O)c2ccccc2F)n1C)C(=O)Nc1nccs1 (stereo not drawn),-6.1%
5,O=C(/C=C/c1ccco1)Nc1cccc(-c2nc3ccccc3[nH]2)c1,157% (active)
6,CSc1nnc2ccc(-c3ccc(C)cc3)nn12,5.52%
7,COc1ccc(NC(=O)N2CCCC(C(=O)Nc3ccccc3OC)C2)cc1 (stereo not drawn),-5.66%
8,CCCC(=O)Nc1c(O)c2ccccc2[nH]c1=O,25.5%
9,CC(=O)Oc1ccc(C)cc1N1C(=O)c2ccc(C(=O)O)cc2C1=O,21.4%
10,COc1ccc(-c2ccc(CCC(=O)O)n2-c2ccc(O)cc2)cc1,4.87%
11,Cc1cnc(NC(=O)c2ccccn2)s1,11.7%
12,O=C(NCCc1cccc(F)c1)C1CCCN(c2nc3ccccc3s2)C1 (stereo not drawn),-11.7%
13,Cc1n[nH]c(=O)n1-c1ccc(C(C)C)cc1,-1.39%
14,CCc1ccc(Oc2coc3cc(OC(=O)c4cc5ccccc5oc4=O)ccc3c2=O)cc1,22.7%
15,C=C(C)COc1ccc(-c2ncncc2-c2ccc(OC)cc2)c(O)c1,-1.7%
16,Cc1ccc(N=Nc2c(C)[nH]n(-c3ccccc3)c2=O)cc1,25.5%
17,O=C(OCc1ccc([N+](=O)[O-])cc1)C1CC(=O)N(Cc2ccccc2Cl)C1 (stereo not drawn),-0.893%
18,CCOc1ccc(OCC)c(NC(=O)CCS(=O)(=O)c2ccc(C)cc2)c1,-3.57%
19,CCc1nc(SCC(=O)Nc2ccccc2OC)n[nH]1,-3.11%
20,CCC(=O)NC(=Nc1nc2ccccc2s1)NC(=O)CC,57.8% (active)
21,Cc1ccc(C(=O)NCCN2CCOCC2)cc1C,19%
22,Fc1ccccc1N=C1Nc2cccc3cccc1c23,59% (active)
23,Cc1cc(N(C)C)nc(Cl)n1,-9.68%
24,COC(=O)c1ccc(COC(=O)c2cnc(Cl)c(Cl)c2)cc1,87.3% (active)

row,Compound,inhibition
1,O=C(CC1C(=O)NCCN1Cc1ccc(-c2ccccc2)cc1)NCC1CCOCC1 (stereo not drawn),-14.6%
2,O=C(Oc1ccc2c(c1)CCC2)N1CCOCC1,97.3% (active)
3,O=C(Oc1ccc(Br)cc1)c1cccnc1,22.6%
4,O=C(NCc1ccncc1)C1CCN(C(=O)c2cccc(Cl)c2)CC1,4.24%
5,COc1ccc(Cl)cc1C(=O)NNC(=S)NC1CCCC1,-7.04%
6,CC(=O)N/C(=N/c1nc(C)cc(C)n1)Nc1ccc(F)cc1F,-13.6%
7,Cc1ccc(C(=O)Nc2nnc(-c3ccncc3)s2)o1,-10.6%
8,CC1Cc2ccccc2N1C(=O)CSc1nc2ccccc2o1 (stereo not drawn),94.1% (active)
9,CCOC(=O)c1cccc(NC(=O)C2CCN(c3ncnc4c3nc3n4CCCCC3)CC2)c1,10.8%
10,CCNC(=O)Nc1ccc(S(=O)(=O)Nc2cnc(C)nc2C)cc1,-5.43%
11,Cc1ccc(-c2cc(C(=O)N3CCc4ccccc4C3)no2)cc1,46.6% (active)
12,O=C(Nc1ccc(Cl)c(Cl)c1)c1ccccc1NC(=O)C1CC=CCC1C(=O)O (stereo not drawn),59.4% (active)
13,COc1cc(/C=C(/NC(=O)c2ccccc2)C(=O)Nc2cccc(O)c2)c([N+](=O)[O-])cc1OC,-3.28%
14,Cc1ccc(/C=N/NC(=O)CSc2nc3ccccc3o2)cc1,83.9% (active)
15,CCCCCc1ccc(-c2ccc(OCC)cc2)nc1,43.4% (active)
16,CCc1ccc(N(CC(=O)NCc2cccnc2)S(=O)(=O)c2ccccc2)cc1,9.02%
17,Cc1cc(/C=N/NC(=O)c2cccnc2)c(C)n1CC(C)C,80.1% (active)
18,COc1cccc(CNC(=O)C2CCCN(S(=O)(=O)N3CC(C)CC(C)C3)C2)c1 (stereo not drawn),-1.73%
19,O=C(CNC(=O)c1ccc(Br)o1)Nc1ccccc1,-4.27%
20,O=C(NCCCn1ccnc1)/C(=C\c1ccccc1F)NC(=O)c1ccccc1,-7.27%
21,Cn1c(SCC(=O)N2CCCC2)nnc1-c1cccs1,19.8%
22,CC(=O)Nc1ccc(S(=O)(=O)Nc2nc(-c3ccc(C(C)(C)C)cc3)cs2)cc1,-13.5%
23,COc1cccc2cc(C(N)=O)/c(=N\NC(=O)c3ccccc3)oc12,97% (active)
24,c1ccc2sc(SNC3CCCCC3)nc2c1,25.3%

row,Compound,inhibition
1,COc1cccc(/C=C2/SC(=S)N(CC(=O)NC3C=CS(=O)(=O)C3)C2=O)c1 (stereo not drawn),16.1%
2,O=C(c1c(Cl)cccc1Cl)N1CCN(c2cccc3[nH]ccc23)CC1,-6.91%
3,COc1ccc(C2Nc3ccccc3C(=O)N2c2ccc(F)cc2)cc1Cn1nnc2ccccc21 (stereo not drawn),-5.43%
4,O=C(Nc1cccc([N+](=O)[O-])c1)N1CCc2ccccc2C1,88.6% (active)
5,CC1=CC2=NC(=O)/C(=C/c3coc4ccccc4c3=O)C(=N)N2O1,11.7%
6,O=C(NNS(=O)(=O)c1ccc([N+](=O)[O-])cc1)C1CCCCC1,-11%
7,CC(NC(=O)C(=O)Nc1nccs1)c1ccccc1 (stereo not drawn),-4.59%
8,Cc1ccc(S(=O)(=O)N2CCN(C(=O)N3CCOCC3)CC2)c(C)c1,-2.32%
9,CCNCc1cc2cc(C)ccc2[nH]c1=O,12%
10,CCCC(=O)N=c1sc2cccc(F)c2n1C,-7.62%
11,COc1ccc(OCC(=O)NCCS(=O)(=O)N2CCN(c3ccc(F)cc3)CC2)cc1,-4.29%
12,CCc1nnc(NC(=O)c2sc3nc(C)cc(COC)c3c2N)s1,53.1%
13,COC(=O)c1ccc(OC(=O)c2cnccn2)cc1,-3.05%
14,CN1CCN(c2ccc(NC(=O)c3ccc4c(c3)OCCO4)cc2Cl)CC1,77.9% (active)
15,O=C(NCCc1ccc(F)cc1)c1n[nH]c2ccccc12,69.4% (active)
16,O=c1onc(-c2c(F)cccc2F)n1-c1ccccc1Cl,-3.28%
17,CCN1C(=O)c2cccc3c(S(=O)(=O)Nc4ccccc4O)ccc1c23,34.3%
18,O=C(O)CN1CCN(C(c2ccccc2)c2ccccc2)CC1,-10.2%
19,CCc1ccc(NC(=O)COC(=O)c2cccs2)cc1,51.4% (active)
20,COc1cccc(C(=O)Nc2nnc(S(=O)(=O)N(C)c3ccccc3)s2)c1,3.08%
21,CC(=O)Nc1ccc(Nc2c3ccccc3nc3ccccc23)cc1,-31.9%
